For assay [1], the target named is Estrogen receptor beta (Homo sapiens) (UniProt Q92731). Briefly: qHTS assay to identify small molecule antagonists of the estrogen receptor beta (ER-beta) signaling pathway (AID 1259378; active = well fitted inhibition curve with a large enough effect in the signal ratio in the repeat runs, not every such curve was filed as active; the % refers to the signal ratio; also: potency is read from the fitted curve at half-maximal effect). The essentials: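 ER-beta-UAS-bla HEK293T (GripTite) cells in 2% charcoal-stripped FBS medium were preincubated 6 hr at 37C, dosed with compound, then stimulated with 1 nM E2 (final) for 16 hr; beta-lactamase reporter read by B/G FRET fluorescence after 2 hr substrate loading.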
Sequence of Estrogen receptor beta (Homo sapiens) (Q92731 whole entry, looked up, the tested form may be a part): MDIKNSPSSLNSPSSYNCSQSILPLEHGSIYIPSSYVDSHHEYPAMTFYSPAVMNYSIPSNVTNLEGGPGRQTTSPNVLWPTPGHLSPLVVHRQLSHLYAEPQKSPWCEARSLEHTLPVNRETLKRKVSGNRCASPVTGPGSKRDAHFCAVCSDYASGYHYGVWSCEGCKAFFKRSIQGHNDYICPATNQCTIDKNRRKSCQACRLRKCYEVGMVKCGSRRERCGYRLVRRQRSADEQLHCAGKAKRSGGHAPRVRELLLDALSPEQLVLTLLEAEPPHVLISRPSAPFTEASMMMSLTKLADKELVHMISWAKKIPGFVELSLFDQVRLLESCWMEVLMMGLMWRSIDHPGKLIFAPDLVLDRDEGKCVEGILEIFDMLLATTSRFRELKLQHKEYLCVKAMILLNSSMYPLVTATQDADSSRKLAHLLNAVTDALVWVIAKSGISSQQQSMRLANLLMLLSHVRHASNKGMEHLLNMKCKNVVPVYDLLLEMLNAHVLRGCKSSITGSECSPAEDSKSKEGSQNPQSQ

Assay [2] is described as follows: qHTS assay to identify small molecule agonists of the androgen receptor (AR) signaling pathway in the presence of an antagonist - cell viability counter screen (AID 1259379). Also: nearly all actives have a fitted effect of over 25% in size. Also: potency is read from the fitted curve at half-maximal effect. The essentials: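 A CellTiter-Fluor read-out measured viability of MDA-kb2 reporter cells (MMTV promoter with AR and GR response elements). Treatment: nilutamide 3.0uM final with compounds at 15 concentrations, 16 hr, 37C, 0% CO2.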
Background: In qHTS, concentration-response curves come from the screen itself.

Assay [3] has as its target Androgen receptor (Homo sapiens) (UniProt P10275). Briefly: qHTS assay to identify small molecule agonists of the androgen receptor (AR) signaling pathway in the presence of an antagonist (AID 1259381; calls by dose curve; also: nearly all actives have a fitted effect of over 15% in size). The essentials:
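Using human MDA-kb2 cells with an MMTV promoter–luciferase construct (AR and GR response elements), agonist activity is scored under 3.0uM nilutamide (final) co-treatment; 16hr incubation, 37C, luminescence readout via ONE-Glo.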

A short description of assay [4]: qHTS assay to identify small molecule antagonists of the estrogen receptor beta (ER-beta) signaling pathway - cell viability counter screen (AID 1259382). Also: series mostly up to about 92 µM; nearly all actives have a fitted effect of over 55% in size. The essentials:
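Agonist-stimulated (1nM E2) ER-beta-UAS-bla HEK293T cells are incubated with library compounds for 16 hr at 37C. Cell viability is then assessed in the reporter-assay wells by adding CellTiter-Glo and reading luminescence after 30 min.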

For assay [5], the target named is Estrogen receptor (Homo sapiens) (UniProt P03372). Description: qHTS assay to identify small molecule agonists of the estrogen receptor alpha (ER-alpha) signaling pathway in the presence of an antagonist (AID 1259383; calls by dose curve; also: top concentration of the series differs between compounds; nearly all actives have a fitted effect of over 15% in size). The essentials: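 Using VM7Luc4E2 cells seeded 24hr before treatment, antagonist ICI-182,780 (10.0nM final) was added, followed by compounds at 15 concentrations. Plates incubated 22hr; ONE-Glo luminescence quantified reporter activity.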
Sequence of Estrogen receptor (Homo sapiens) (P03372 whole entry, looked up): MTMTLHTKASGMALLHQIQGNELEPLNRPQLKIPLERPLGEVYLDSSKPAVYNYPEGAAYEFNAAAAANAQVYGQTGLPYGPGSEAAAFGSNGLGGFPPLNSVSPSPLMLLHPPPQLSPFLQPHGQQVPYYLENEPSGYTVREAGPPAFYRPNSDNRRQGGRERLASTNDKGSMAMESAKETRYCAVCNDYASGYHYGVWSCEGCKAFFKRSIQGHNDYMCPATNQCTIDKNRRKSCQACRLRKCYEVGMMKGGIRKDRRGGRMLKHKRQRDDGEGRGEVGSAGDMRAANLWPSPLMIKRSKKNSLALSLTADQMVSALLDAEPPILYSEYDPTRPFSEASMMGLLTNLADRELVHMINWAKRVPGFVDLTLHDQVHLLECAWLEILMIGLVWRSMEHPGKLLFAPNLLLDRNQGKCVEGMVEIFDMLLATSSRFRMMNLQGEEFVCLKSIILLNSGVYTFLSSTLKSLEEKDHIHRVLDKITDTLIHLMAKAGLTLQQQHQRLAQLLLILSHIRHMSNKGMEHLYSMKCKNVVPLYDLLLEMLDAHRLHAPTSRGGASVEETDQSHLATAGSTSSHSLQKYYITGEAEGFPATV

Assay [6] is described as follows: qHTS assay to identify small molecule agonists or antagonists of the thyroid stimulating hormone receptor (TSHR) signaling pathway - wild type cell line counter screen (AID 1259384; calls by dose curve). The essentials:
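Wild-type HEK293 cells were plated 18 h at 37 C/5% CO2, pin-dosed with compound plus Ro20-1724 medium, held 30 min at room temperature, then given cAMP-d2 and anti-cAMP-cryptate; fluorescence was read after 1 h. Fifteen concentrations, triplicate.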

Assay [7] deals with Thyrotropin receptor (Homo sapiens) (UniProt P16473). Briefly: qHTS assay to identify small molecule antagonists of the thyroid stimulating hormone receptor (TSHR) signaling pathway (AID 1259385; calls by dose curve; also: nearly all actives have a fitted effect of over 20% in size). The essentials: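 TSHR-HEK293 cells were plated and held 18 h at 37C/5% CO2, then given compound plus Ro20-1724 and stimulated with TSH at 1.5 ng/mL final. After 30 min at room temperature, cAMP was detected with cAMP-d2/anti-cAMP-cryptate (1 h) by fluorescence.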
Sequence of Thyrotropin receptor (Homo sapiens) (P16473 whole entry, looked up): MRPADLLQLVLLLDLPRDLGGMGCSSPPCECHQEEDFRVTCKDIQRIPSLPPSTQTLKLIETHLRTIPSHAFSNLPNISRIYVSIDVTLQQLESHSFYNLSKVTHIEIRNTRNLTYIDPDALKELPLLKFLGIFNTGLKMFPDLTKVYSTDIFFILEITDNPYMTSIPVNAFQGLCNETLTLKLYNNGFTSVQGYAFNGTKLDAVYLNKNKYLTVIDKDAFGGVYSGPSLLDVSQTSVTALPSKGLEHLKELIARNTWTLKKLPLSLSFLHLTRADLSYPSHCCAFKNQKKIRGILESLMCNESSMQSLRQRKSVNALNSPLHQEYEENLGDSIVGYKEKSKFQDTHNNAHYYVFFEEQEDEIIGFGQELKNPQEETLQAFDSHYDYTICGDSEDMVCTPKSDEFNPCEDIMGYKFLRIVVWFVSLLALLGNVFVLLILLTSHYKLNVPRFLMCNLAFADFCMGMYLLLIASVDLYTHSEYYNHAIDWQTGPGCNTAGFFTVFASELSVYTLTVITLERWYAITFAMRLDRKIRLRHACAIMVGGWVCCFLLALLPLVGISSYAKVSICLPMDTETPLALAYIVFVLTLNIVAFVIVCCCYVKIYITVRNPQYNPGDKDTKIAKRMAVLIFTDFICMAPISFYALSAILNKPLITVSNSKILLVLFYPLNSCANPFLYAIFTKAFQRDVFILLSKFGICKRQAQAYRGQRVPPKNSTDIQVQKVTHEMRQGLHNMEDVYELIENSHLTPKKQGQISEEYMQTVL

Assay [8] deals with Progesterone receptor (Homo sapiens) (UniProt P06401). Description: qHTS assay to identify small molecule agonists of the progesterone receptor (PR) signaling pathway (AID 1346784; calls by dose curve; also: nearly all actives have a fitted effect of over 30% in size; also: potency is read from the fitted curve at half-maximal effect). The essentials: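 Cells (PR-UAS-bla HEK 293T, GripTite) were plated in assay medium containing 2% charcoal-stripped FBS and incubated 6 hr. Test compounds in DMSO were added for 16 hr at 37C. FRET substrate was then loaded for 2 hr at room temperature before fluorescence reading.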
Sequence of Progesterone receptor (Homo sapiens) (P06401 whole entry, looked up): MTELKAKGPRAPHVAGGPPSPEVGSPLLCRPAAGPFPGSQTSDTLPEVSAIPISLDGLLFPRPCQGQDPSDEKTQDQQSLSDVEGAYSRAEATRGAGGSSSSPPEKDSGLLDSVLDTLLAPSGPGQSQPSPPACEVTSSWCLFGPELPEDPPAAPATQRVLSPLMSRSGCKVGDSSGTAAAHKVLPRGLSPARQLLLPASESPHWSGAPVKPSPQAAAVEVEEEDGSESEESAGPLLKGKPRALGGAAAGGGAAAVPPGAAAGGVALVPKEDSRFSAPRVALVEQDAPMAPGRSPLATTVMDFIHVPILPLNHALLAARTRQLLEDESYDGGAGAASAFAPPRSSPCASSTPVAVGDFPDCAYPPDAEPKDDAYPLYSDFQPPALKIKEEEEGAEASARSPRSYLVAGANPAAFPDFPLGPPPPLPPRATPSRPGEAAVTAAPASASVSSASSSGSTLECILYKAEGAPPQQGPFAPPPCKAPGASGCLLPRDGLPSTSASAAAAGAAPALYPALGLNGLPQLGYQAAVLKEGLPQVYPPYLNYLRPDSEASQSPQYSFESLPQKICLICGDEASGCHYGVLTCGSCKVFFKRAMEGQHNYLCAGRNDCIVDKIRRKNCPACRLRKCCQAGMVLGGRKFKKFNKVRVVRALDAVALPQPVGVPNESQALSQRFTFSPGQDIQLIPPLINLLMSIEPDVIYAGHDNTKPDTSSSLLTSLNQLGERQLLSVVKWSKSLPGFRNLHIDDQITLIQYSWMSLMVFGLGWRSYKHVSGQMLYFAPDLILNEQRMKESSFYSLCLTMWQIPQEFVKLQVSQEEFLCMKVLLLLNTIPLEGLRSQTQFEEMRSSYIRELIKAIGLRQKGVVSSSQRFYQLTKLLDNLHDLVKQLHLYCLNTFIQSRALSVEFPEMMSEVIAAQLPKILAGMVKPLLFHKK

Assay [9] has the same target. Briefly: qHTS assay to identify small molecule antagonists of the progesterone receptor (PR) signaling pathway (AID 1346795; active = well fitted inhibition curve with a large enough effect in the signal ratio in the repeat runs, not every such curve was filed as active; the % refers to the signal ratio; also: potency is read from the fitted curve at half-maximal effect). The essentials: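 Antagonist mode: compounds tested against 1 nM (final) promegestone stimulation in HEK293T cells expressing PR-UAS-bla reporter, 16 hr at 37C, 5% CO2; beta-lactamase activity detected via B/G FRET substrate after 2 hr at room temperature.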

Assay [10] can be described thus: qHTS assay to identify small molecule antagonists of the TGF-beta/Smad signaling pathway - cell viability counter screen (AID 1346824). Also: nearly all actives have a fitted effect of over 50% in size. The essentials: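 SBE-bla HEK 293T cells were plated overnight at 37 C, then given compounds in DMSO plus TGF-beta1 (added as 0.25 ng/mL solution) for 5 hr. After the bla read, CellTiter-Glo was added to the same wells and luminescence read after 30 min at room temperature.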

Assay [11] is described as follows: qHTS assay to identify small molecule agonists of the TGF-beta/Smad signaling pathway - cell viability counter screen (AID 1346829). Also: top concentration of the series differs between compounds; nearly all actives have a fitted effect of over 45% in size. The essentials:
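SBE-bla HEK 293T cells plated overnight, compound exposure 5 hr at 37 C. Viability read in the same wells by CellTiter-Glo luminescence after 30 min at room temperature, following the beta-lactamase read.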

Assay [12] in a line: qHTS assay to identify small molecule agonists of the TGF-beta/Smad signaling pathway (AID 1346859; active = well fitted activation curve with a large enough effect in the signal ratio in the repeat runs, not every such curve was filed as active; the % refers to the signal ratio; also: series mostly up to about 77 µM). The essentials:
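Reporter line: HEK 293T with stably integrated SBE-controlled beta-lactamase. Compound exposure lasts 5 hr at 37 C and 5% CO2; substrate loading follows for 2 hr at room temperature, with emission read at 460 and 530 nm.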

The target of assay [13] is Thyrotropin-releasing hormone receptor (Homo sapiens) (UniProt P34981). Briefly: qHTS assay to identify small molecule antagonists of the thyrotropin-releasing hormone receptor (TRHR) signaling pathway (AID 1346877; active = well fitted inhibition curve with a large enough effect in the repeat runs, not every such curve was filed as active; also: series mostly up to about 51 µM). The essentials:
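Screening used HEK293 cells engineered with TRHR, with a brief 5 min room-temperature compound exposure preceding addition of TRH to 1 nM. The read-out was kinetic calcium-dye fluorescence, concentration-response from 15 doses in triplicate.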

Assay [14] has the same target. Briefly: qHTS assay to identify small molecule agonists of the thyrotropin-releasing hormone receptor (TRHR) signaling pathway (AID 1346891; calls by dose curve;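 also: HEK293 cells expressing TRHR with calcium dye readout; series mostly up to about 58 µM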). The essentials:
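Cells: TRHR-Hek293, seeded and incubated 18 h. Dye loading: 2 h at 37 °C. Compound added from DMSO stock by pin tool. Read-out: kinetic calcium fluorescence over 3 min.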

The nature of assay [15]: qHTS assay to identify small molecule agonists of the estrogen receptor beta (ER-beta) signaling pathway - cell viability counter screen (AID 1259380). Also: nearly all actives have a fitted effect of over 30% in size. The essentials: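 Cells used were ER-beta-UAS-bla HEK293T in medium with 2% charcoal-stripped FBS. They were treated for 16 hr at 37C. Viability came from CellTiter-Glo luminescence.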
Assay [16] is described as follows: qHTS assay to identify small molecule agonists of the estrogen receptor alpha (ER-alpha) signaling pathway in the presence of an antagonist - cell viability counter screen (AID 1259386).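 Also: series mostly up to about 92 µM; cells exposed to compounds for 22 h at 37 °C before the viability read; nearly all actives have a fitted effect of over 30% in size.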 The essentials:
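ICI-182,780 at 10.0nM final accompanies the compound titration (15 concentrations, 22hr, 37C) on VM7Luc4E2 cells. The CellTiter-Fluor fluorescence readout runs in the same wells as the luciferase assay.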

A short description of assay [17]: qHTS assay to identify small molecule agonists of the progesterone receptor (PR) signaling pathway - cell viability counter screen (AID 1346799; calls by dose curve; also: nearly all actives have a fitted effect of over 45% in size). The essentials:
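Cells (PR-UAS-bla HEK293T) are plated at 3,000/well in 2% charcoal-stripped FBS medium, rested 6 hr, dosed and incubated 16 hr at 37C. CellTiter-Glo is then added and luminescence measured after 30 min at room temperature.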

For assay [18], the target named is Estrogen receptor beta (Homo sapiens) (UniProt Q92731). Description: qHTS assay to identify small molecule agonists of the estrogen receptor beta (ER-beta) signaling pathway (AID 1259377; active = well fitted activation curve with a large enough effect in the signal ratio in the repeat runs, not every such curve was filed as active; the % refers to the signal ratio). The essentials: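 Agonist mode cell assay in GripTite HEK293T cells expressing an ER-beta fusion that drives beta-lactamase from an Upstream Activator Sequence; 16 hr compound exposure at 37C, then 2 h LiveBLAzer B/G FRET substrate at room temperature, fluorescence read-out.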

A short description of assay [19]: qHTS assay to identify small molecule antagonists of the progesterone receptor (PR) signaling pathway - cell viability counter screen (AID 1346798). Also: series mostly up to about 92 µM; nearly all actives have a fitted effect of over 50% in size. The essentials:
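Counter screen for cytotoxicity: viability of PR-UAS-bla HEK293T cells was measured with CellTiter-Glo luminescence following 16 hr compound exposure in the presence of R5020.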

Molecules are shown by their SMILES. Results filed as inconclusive are left out. Calls of active or inactive are those of the source. Unless noted, calls follow the shape of the dose curve; as a rule, active = well fitted curve in the direction sought with a large enough effect in the repeat runs; inconclusive = weak or mixed curves; inactive = no such curve, though single readings can be large; an effect the other way counts as inactive or inconclusive.

Sequence of Thyrotropin-releasing hormone receptor (Homo sapiens) (P34981 whole entry, looked up): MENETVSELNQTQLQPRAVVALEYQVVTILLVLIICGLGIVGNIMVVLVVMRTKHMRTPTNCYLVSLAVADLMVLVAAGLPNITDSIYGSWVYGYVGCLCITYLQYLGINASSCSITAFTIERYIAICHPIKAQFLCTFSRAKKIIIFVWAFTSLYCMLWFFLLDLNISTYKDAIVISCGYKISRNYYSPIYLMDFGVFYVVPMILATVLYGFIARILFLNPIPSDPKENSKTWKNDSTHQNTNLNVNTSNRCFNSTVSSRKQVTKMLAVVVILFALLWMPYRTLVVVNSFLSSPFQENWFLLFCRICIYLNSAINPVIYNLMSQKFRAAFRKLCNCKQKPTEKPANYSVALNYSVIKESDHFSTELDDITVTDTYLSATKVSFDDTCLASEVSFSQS
Sequence of Androgen receptor (Homo sapiens) (P10275 whole entry, looked up): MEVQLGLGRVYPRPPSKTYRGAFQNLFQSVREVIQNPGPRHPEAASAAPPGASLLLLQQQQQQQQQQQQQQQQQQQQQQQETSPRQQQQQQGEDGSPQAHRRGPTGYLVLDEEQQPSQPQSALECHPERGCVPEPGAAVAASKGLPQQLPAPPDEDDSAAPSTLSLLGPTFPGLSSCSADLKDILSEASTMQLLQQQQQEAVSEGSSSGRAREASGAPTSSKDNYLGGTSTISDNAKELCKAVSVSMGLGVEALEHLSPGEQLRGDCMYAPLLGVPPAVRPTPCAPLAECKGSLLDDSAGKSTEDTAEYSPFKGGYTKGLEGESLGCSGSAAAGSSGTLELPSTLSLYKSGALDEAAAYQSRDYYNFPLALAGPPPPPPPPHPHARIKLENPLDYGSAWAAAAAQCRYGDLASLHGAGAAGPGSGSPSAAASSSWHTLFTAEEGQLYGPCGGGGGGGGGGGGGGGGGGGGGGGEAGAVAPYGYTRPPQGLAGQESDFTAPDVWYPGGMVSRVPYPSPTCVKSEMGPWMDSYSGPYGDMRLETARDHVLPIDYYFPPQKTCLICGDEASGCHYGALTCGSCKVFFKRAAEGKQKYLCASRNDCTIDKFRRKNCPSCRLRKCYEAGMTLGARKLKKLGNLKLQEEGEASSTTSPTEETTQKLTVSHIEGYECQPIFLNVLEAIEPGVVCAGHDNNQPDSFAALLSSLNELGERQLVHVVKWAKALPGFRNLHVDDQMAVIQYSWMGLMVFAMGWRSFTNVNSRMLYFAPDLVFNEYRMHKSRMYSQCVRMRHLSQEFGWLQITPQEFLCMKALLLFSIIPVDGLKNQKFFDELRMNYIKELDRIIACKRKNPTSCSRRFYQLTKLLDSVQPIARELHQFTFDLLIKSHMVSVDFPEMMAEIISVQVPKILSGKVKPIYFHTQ

In the case of `Cc1occc1C(=O)Nc1ccc(C(=O)N2CCC(F)(F)/C(=C\C(=O)N3CCC(N4CCCCC4)CC3)c3ccccc32)cc1`, the Potency entry in assay [1], in assay [2], in [3], in assay [4], in [5] and in assay [7] was “inactive” in each case. Further, the Potency entry in [8], in assay [9] and in assay [14] was “inactive” in each case. The molecule was called inactive in assay [6], in assay [10], in assay [11], in [12] and in assay [13].
With `COc1ccc(C(=O)c2cccc(O)c2)c(OC)c1`, in [1], the Potency was 43.2 µM (active). The Potency entry in assay [2], in [15], in assay [3], in assay [4] and in [8] was “inactive” each time. The call in assay [10], in assay [11], in assay [12] and in [13] was inactive.
As for `CCCOc1ccc(S(=O)(=O)N2CCN(CC)CC2)cc1-c1nc2c(CC)n(Cc3ccccn3)nc2c(=O)[nH]1`, the Potency result in assay [2], in assay [4], in assay [5], in [16], in assay [8] and in assay [17] was “inactive” in each case. Also, the call in [6], in assay [10], in [11] and in assay [13] was inactive.
Turning to `O=C(OCCOCCO)c1ccccc1Nc1cccc(C(F)(F)F)c1`, the Potency result in assay [2], in assay [15], in assay [4], in [5], in assay [16] and in [8] was “inactive” each time. In addition, the Potency result in [14] was “inactive”. The result in [6], in assay [10], in assay [11], in [12] and in assay [13] was inactive. For the same molecule, the Potency in assay [9] was 18.8 µM (active).
`CCCC1C(CC)=CC(CC)=CN1c1ccccc1` (stereo unspecified): the Potency entry in assay [18], in assay [15], in assay [4], in [7] and in [8] was “inactive” in each case. Also, the Potency in assay [2] is 48.6 µM (active); in assay [9], 27.3 µM (active). Moreover, the outcome in assay [10], in [11] and in assay [12] was inactive.
`NC(=O)N(O)[C@@H]1C=C[C@H](Oc2cccc(Oc3ccc(F)cc3)c2)C1`: the Potency result in assay [4], in assay [7] and in [8] was “inactive” in each case. In addition, the result in assay [6], in assay [10], in [11] and in assay [12] was inactive.
As to `CCOC(=O)[C@@H](C)Oc1ccc(Oc2nc3ccc(Cl)cc3o2)cc1`, the Potency result in [2], in [15], in assay [3], in [4], in assay [16] and in [8] was “inactive” each time. Also, the Potency result in assay [19] and in assay [14] was “inactive” each time. In addition, the molecule was classed as inactive in [10], in assay [11], in assay [12] and in [13].
Turning to `C[C@]12CCC(=O)C=C1C=C[C@@H]1[C@@H]2CC[C@@]2(C)[C@H]1CC[C@@]21CCC(=O)O1`, the Potency entry in assay [18], in [2], in [4], in assay [5], in [7] and in [16] was “inactive” throughout. Moreover, the result in assay [6], in [10], in assay [11] and in [13] was inactive. For the same molecule, the Potency in assay [8] was 1.68 µM (active).
Regarding `N#C/C(=C1/SC[C@@H](c2ccc(Cl)cc2Cl)S1)n1ccnc1`, the Potency entry in [18], in assay [15], in assay [4], in assay [16], in assay [8] and in assay [14] was “inactive” throughout. Further, the result in assay [6], in [10], in assay [11] and in assay [13] was inactive.
Turning to `Nc1ccc(C(=O)OCCCOC(=O)c2ccc(N)cc2)cc1`, the Potency entry in assay [2], in assay [5], in assay [16], in assay [8] and in assay [14] was “inactive” in each case. The outcome in [10], in [11], in assay [12] and in [13] was inactive.
With `CN(C)CCOC1=Cc2ccccc2Sc2ccc(Cl)cc21`, the Potency entry in [2], in assay [5], in [16], in [8], in [19] and in assay [17] was “inactive” in each case. The call in assay [10], in assay [11], in assay [12] and in [13] was inactive.

For the origin of these results see PubChem BioAssay (Tox21).
